Bioassay records deposited in PubChem by National Center for Advancing Translational Sciences (NCATS).
An excerpt weighted towards active compounds, which were near 11% of everything screened.
JMJD2A Tudor = inhibitors of human JMJD2A Tudor domain; O75164; AlphaScreen JMJD2A-Tudor / H3K4me3 peptide binding; Potency, µM (titrated, usually from 114 µM), most hits filed as inhibitors; 390,000 compounds, 4.4% hits; AID 504339; further: nearly all actives have a fitted effect of over 50% in size
G9a block = blocks human histone lysine methyltransferase G9a; Q96KQ7; G9a H3K9 monomethylation, AlphaScreen, 2 h; Potency, µM (doses to about 102 µM), most hits filed as inhibitors; 350,000 compounds, 8.8% hits; AID 504332; further: nearly all actives have a fitted effect of over 75% in size
Target sequence (Q96KQ7 913-1193 limits assumed): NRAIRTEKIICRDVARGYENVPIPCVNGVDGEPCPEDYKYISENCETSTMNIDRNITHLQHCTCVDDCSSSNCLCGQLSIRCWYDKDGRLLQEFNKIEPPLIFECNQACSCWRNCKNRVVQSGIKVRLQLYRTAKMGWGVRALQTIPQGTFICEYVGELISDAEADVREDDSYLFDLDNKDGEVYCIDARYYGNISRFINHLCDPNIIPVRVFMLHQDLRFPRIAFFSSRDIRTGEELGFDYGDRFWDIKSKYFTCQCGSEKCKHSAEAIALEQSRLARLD
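G9a (20 nM) was preincubated 15 min with compound, then reacted 2 h at room temperature with 500 nM biotin-H3K9 peptide and 20 µM SAM. Monomethyl-H3K9 detected by AlphaScreen using anti-H3K9me1 antibody.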
BAZ2B inh = blocks human BAZ2B. Q9UIF8. AlphaScreen BAZ2B-H3K14Ac peptide displacement. Potency, µM (titrated, usually from 114 µM), hits mostly inhibitors. 360,000 compounds, 4.4% hits. AID 504333; further: nearly all actives have a fitted effect of over 60% in size
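Protein-peptide AlphaScreen: BAZ2B 50 nM, b-H3K14Ac 50 nM, 1x PBS pH 7.4 + 0.01% Tween-20. Preincubation 30 min RT; cpd 30 min RT (top 110 uM); beads 20 min RT, light-protected.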
HP1b binding inh = inhibitors of HP1-beta chromodomain binding to methylated histone tails; P83916; AlphaScreen HP1-beta / biotin-H3K9me3 peptide binding; Potency, µM (doses to about 114 µM), most hits filed as inhibitors; 390,000 compounds, 0.56% hits; AID 540317; further: nearly all actives have a fitted effect of over 70% in size
Target sequence (P83916 whole entry, looked up): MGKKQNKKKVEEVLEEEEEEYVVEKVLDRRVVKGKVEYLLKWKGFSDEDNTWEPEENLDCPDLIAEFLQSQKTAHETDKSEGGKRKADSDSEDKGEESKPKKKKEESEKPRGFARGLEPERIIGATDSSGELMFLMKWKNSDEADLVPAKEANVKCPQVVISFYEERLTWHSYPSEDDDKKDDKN
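AlphaScreen: HP1-beta (50 nM) preformed 30 min with biotin-H3(1-18)K9me3 peptide (50 nM) in PBS pH 7.4, 0.01% Tween-20. Compound added for 30 min at RT, then streptavidin donor/nickel chelate acceptor beads (10 ug/mL) for 30 min.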
L3MBTL1 inh = blocks human L3MBTL1. Q9Y468. AlphaScreen L3MBTL1–H3K9me1 peptide binding. Potency, µM (series often up to 57.1 µM), hits mostly inhibitors. 230,000 compounds, 0.66% hits. AID 485360; further: nearly all actives have a fitted effect of over 60% in size
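AlphaScreen assay: L3MBTL1 (50 nM final) was preincubated 30 min at room temperature with biotinylated H3(1-15)K9me1 peptide (75 nM final), then 30 min with library compounds; streptavidin donor and nickel chelate acceptor beads (10 ug/mL final) added, 30 min dark.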
Numbers stand for hits; i = inactive; ? = inconclusive; nt = no result given; ! = a repeat was not active; [ ] = another dose, or the depositor's remark. The call rests on the fitted dose curve; in most records, active means well fitted inhibition curve with a large enough effect; inconclusive means small, poorly fitted or top-dose-only effect; inactive means no such curve, though single readings can be large or run the other way.

SMILES	JMJD2A Tudor	G9a block	BAZ2B inh	HP1b binding inh	L3MBTL1 inh
CCC(=O)Nc1nc(C)c(-c2csc(Nc3ccc(C(=O)O)cc3)n2)s1	i	50.1µM	i	i	nt
CCc1ccc(N2CC(c3nnc(NC(=O)c4ccco4)s3)CC2=O)cc1 (configuration not stated)	i	14.1µM	i	i	nt
CCCCCn1c(=O)c2c(nc3n2CCN3c2ccc(Br)cc2)n(C)c1=O	i	?	?	i	nt
O=C(c1ccc(CSc2nc3ccncc3[nH]2)cc1)N1CCCCC1	20µM	25.1µM	79.4µM	?	i
C#CCOCCOCCOCCNc1nc(N2CCN(C(=O)[C@H](Cc3ccc(O)cc3)n3cc([C@@H](N)C(C)CC)nn3)CC2)nc(N2CCN(C(=O)[C@H](Cc3cc4ccccc4[nH]3)n3cc([C@@H](N)CC(C)C)nn3)CC2)n1 (some centres not stated)	45µM	?	35µM	?	i
Cc1ccc(N2CC(NC(=O)c3ccc(S(=O)(=O)N4CCCC4)cc3)CC2=O)cc1C (configuration not stated)	i	i	i	i	nt
COc1cccc(C2C(C#N)=C(N)Oc3cc(C)n(Cc4ccco4)c(=O)c32)c1 (configuration not stated)	i	50.1µM	i	i	i
COc1ccc(/C=N/NC(=O)CN2CCSCC2)cc1C	3.55µM	?	50.1µM	?	i
Cc1ccccc1/C=N/n1c(C2CCCCC2)n[nH]c1=S	i	13µM	i	i	nt
COCCCn1c(C(=O)Nc2ccc3c(c2)OCO3)cc2c(=O)n3ccccc3nc21	25µM	i	i	i	nt
COc1cc2cc3c(N)c(C(=O)Nc4sc(C)c(C)c4C#N)sc3nc2cc1OC	79.4µM	i	56.2µM	?	3.16µM
O=c1[nH]c2c(cnn2-c2ccc(Cl)cc2)c(=O)n1-c1cccc(Cl)c1	i	i	i	i	i
O=C(O)c1ccc(S(=O)(=O)N[C@H](Cc2ccc(O)cc2)C(=O)O)cc1	i	?	i	nt	?
COCc1cc(C)nc(SCC(=O)c2ccc(O)c(O)c2)c1C#N	22µM	10µM	i	i	i
Cc1cccc(N2CCN(C(=O)c3cnn(-c4ccccc4)c3C3CCN(C(=O)OC(C)(C)C)CC3)CC2)c1C	?	i	i	i	nt
CCOc1ccc(-c2nc(CN(Cc3ccccc3)C[C@@H]3CCC(=O)N3)c(C)o2)cc1	i	45µM	?	i	i
Cc1ccc2[nH]c(C)c(/C=N/Nc3nc4ccccc4s3)c2c1	45µM	?	?	i	i
O=C(O)c1cc(NCc2ccc3c(c2)OCO3)ccc1N1CCOCC1	i	?	i	i	i
COc1ccc(C(=O)NC(=S)N2CCOCC2)cc1[N+](=O)[O-]	i	35µM	i	i	nt
CC(C)CC(NC(=O)c1cccs1)c1nnc(SCc2ccc(Cl)c(Cl)c2)n1C (configuration not stated)	i	i	i	i	i
CC1=NN(c2ccccc2)C(=O)C1c1ccccc1 (configuration not stated)	i	i	i	i	i
COC(=O)c1ccc(-n2c(/C=C\c3cccc(Br)c3)nc3ccccc3c2=O)cc1	i	i	i	i	nt
CC(NC(=O)NCCCn1ccnc1)(C(F)(F)F)C(F)(F)F	i	i	i	i	i
CCOC(=O)c1c2c(n(Cc3ccccc3)c1C)C(=O)C(=O)c1ccccc1-2	7.1µM	nt	nt	25µM	nt
[O][C@H]1[C@@H](O)[C@@H](CO)O[C@@H](O[C@@H]2[C@@H]3OC[C@H]2O[C@H](O[C@@H]2[C@@H](O)[C@H](C[C@@H]4[C@@H]5OC[C@H]4O[CH][C@@H]5O)O[C@H](CO)[C@@H]2OS(=O)(=O)O)[C@@H]3OS(=O)(=O)O)[C@@H]1O	nt	15.8µM	nt	nt	nt
SMILES	JMJD2A Tudor	G9a block	BAZ2B inh	HP1b binding inh	L3MBTL1 inh
Nc1ccc(OCc2ccccc2)cc1[N+](=O)[O-]	39.8µM	nt	nt	?	nt
O=c1ccc2ccc(O)c(O)c2o1	nt	0.84µM	nt	nt	nt
COc1ccc(/C=C/C(=O)c2ccccc2O)cc1CN1CCOCC1	?	?	?	i	nt
CNC(=O)c1cc2cc(OC)ccc2oc1=N	i	56.2µM	i	i	i
O=C(O)c1ccc(Nc2nc(-c3ccccc3)cs2)cc1	i	?	i	i	nt
Cc1ccsc1-c1n[nH]c(=S)n1CC(C)C	8.91µM	?	i	i	i
CCC(Sc1ncccc1C(=O)O)C(=O)N1CCCC1 (configuration not stated)	3.5µM	?	?	i	i
OC(CNCC1COc2ccccc2O1)COCc1cccs1 (configuration not stated)	1.58µM	8.91µM	89.1µM	i	i
Cc1cccc(NC(c2ccccc2F)c2ccc3ccc(C)nc3c2O)n1 (configuration not stated)	?	i	i	i	nt
Cc1cc(Nc2ccccc2C)n2nc(Cc3ccc(Cl)cc3)nc2n1	i	i	i	i	nt
CCCc1cc(C(=O)NNC(=S)NC(C)c2ccccc2)cs1 (configuration not stated)	i	50.1µM	i	i	nt
CCOC(=O)c1c(-c2ccc(C)o2)csc1NC(=O)COC(=O)c1ccc(NC(N)=O)cc1	?	3.55µM	79.4µM	i	nt
Cc1c(NC(=O)c2cc(-c3ccc(F)cc3)on2)c(=O)n(-c2ccccc2)n1C	79µM!	i	i	i	nt
CCCOc1cccc(C(=O)Nc2ccc(-c3cc4ccccc4oc3=O)c(C)c2)c1	i	i	i	i	nt
Cc1ccc(S(=O)(=O)N2Cc3ccccc3CC2C(=O)Nc2ccc3c(c2)OCO3)cc1 (configuration not stated)	79µM	?	?	?	nt
COc1ccc(-c2nnc(C3CCN(S(=O)(=O)c4ccccc4)CC3)o2)cc1	i	40µM	i	i	i
CCN1CCN(C2=C(NS(=O)(=O)c3ccc(NC(C)=O)cc3)C(=O)c3ccccc3C2=O)CC1	i	?	?	i	nt
O=C(CCNC(=O)c1ccc([N+](=O)[O-])cc1)Oc1ccc(F)c(F)c1	i	nt	nt	i	i
CC(C)NC(=S)Nc1c(N)[nH]c(=O)[nH]c1=O	i	56.2µM	i	i	i
CCOc1ccc(NC(=O)C2CCCN(c3nnc(-n4c(C)ccc4C)s3)C2)cc1 (configuration not stated)	i	i	i	i	nt
CC(C)OC(=O)C(C(=O)OC(C)C)=C1SC=CS1	nt	i	nt	nt	nt
Cc1cccnc1NC(=S)Nc1ccc(Br)cc1Cl	?	?	50µM	?	i
O=C(NCc1ccccc1)C1Nc2ccc(OC(F)(F)F)cc2C2C=CCC12 (configuration not stated)	i	nt	nt	i	nt
O=c1cc(CN2CCN(c3ccc(O)cc3)CC2)nc2scc(-c3ccccc3)n12	i	10µM	i	?	i
COCCCNc1nc(=S)[nH]c2cc(OC)c(OC)cc12	i	i	i	i	i
SMILES	JMJD2A Tudor	G9a block	BAZ2B inh	HP1b binding inh	L3MBTL1 inh
CCOc1ccc2nc(NC(=O)Cn3cnc4c3c(=O)n(C)c(=O)n4C)sc2c1	i	79µM	i	i	i
CCCSc1n[nH]c(NC(C)=O)n1	i	?	i	i	i
C=CCn1c(C)cc(C(=O)COc2ncnc3sccc23)c1C	i	?	i	i	i
COc1cc(-c2nnc(NC(=O)c3ccc(S(=O)(=O)N4CCOCC4)cc3)o2)cc(OC)c1OC	nt	i	i	nt	i
COc1ccc(Cn2ccnc2SCC(=O)Nc2ccccc2F)cc1	i	?	?	i	nt
COC(=O)N/N=C/c1ccc(-c2ccc(C)c(Cl)c2)o1	i	i	i	i	i
Cc1ccc2cc(CN(CCO)Cc3nnnn3Cc3ccc(F)cc3)c(=O)[nH]c2c1	i	32µM	i	i	i
COc1ccc(OCC(=O)Nc2ccc(N3CCCCC3)cc2)cc1	i	i	i	i	i
C=C1CC2C3C=C(C)C4=CC(=O)CCC4(C)C3CCC2(C)[C@@]1(OC(C)=O)C(C)=O (some centres not stated)	nt	17.8µM	nt	nt	nt
CC(=O)c1cccc(OCC(O)CN2CCN(C(=O)c3ccco3)CC2)c1 (configuration not stated)	1.41µM	?	70.8µM	?	nt
CC(C)c1ccc(NC2CCCN(C(=O)c3n[nH]c4c3CCC4)C2)cc1 (configuration not stated)	i	71µM	i	i	nt
CCOC(=O)c1nc(NCc2ccc(Cl)cc2)c2c(C)noc2n1	i	i	i	i	nt
O=C(/C=C/c1ccccc1Cl)NC1CCS(=O)(=O)C1 (configuration not stated)	5.01µM	i	i	i	i
